In ChEMBL document CHEMBL1961873, “Compounds: GSK PKIS; Assays: Nanosyn kinase panel” (2012):

biological target: Serine/threonine-protein kinase PLK1 (Homo sapiens) (UniProt P53350); settings: at 1 µM
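Note: reported value is a mean PLK1 inhibition.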

Sequence of Serine/threonine-protein kinase PLK1 (Homo sapiens) (P53350 whole entry): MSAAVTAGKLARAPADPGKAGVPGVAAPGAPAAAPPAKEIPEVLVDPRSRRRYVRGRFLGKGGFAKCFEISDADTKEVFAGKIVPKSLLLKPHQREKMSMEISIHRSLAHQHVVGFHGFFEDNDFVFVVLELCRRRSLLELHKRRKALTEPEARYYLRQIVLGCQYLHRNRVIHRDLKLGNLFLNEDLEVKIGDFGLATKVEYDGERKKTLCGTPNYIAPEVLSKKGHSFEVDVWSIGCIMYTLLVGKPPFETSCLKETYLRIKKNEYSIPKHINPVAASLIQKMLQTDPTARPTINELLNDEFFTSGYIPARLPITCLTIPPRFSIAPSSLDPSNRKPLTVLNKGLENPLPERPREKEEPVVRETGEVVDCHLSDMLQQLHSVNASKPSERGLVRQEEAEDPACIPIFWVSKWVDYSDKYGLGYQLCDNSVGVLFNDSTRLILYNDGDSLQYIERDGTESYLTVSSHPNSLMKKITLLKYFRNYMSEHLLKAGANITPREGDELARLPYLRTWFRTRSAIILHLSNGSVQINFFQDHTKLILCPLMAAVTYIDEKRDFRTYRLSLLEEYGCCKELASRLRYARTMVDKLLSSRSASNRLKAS

SMILES | inhibition
CCS(=O)(=O)c1ccc(OC)c(Nc2ncc(-c3cccc(OC)c3)o2)c1 | 1.04%
CCn1c(-c2nonc2N)nc2c(C#CC(C)(C)O)nc(OCCNC)cc21 | 8.02%
CN1CCN(C(=O)c2ccc(NC(=O)Nc3ccc(N(C)c4ccnc(Nc5ccc(CS(C)(=O)=O)cc5)n4)cc3)cc2)CC1 | 3.2%
CC(C)c1ccc(Nc2nccc(-c3cnn4ncccc34)n2)cc1 | 4.81%
N#Cc1cccc(Nc2nccc(-c3cnn4ncccc34)n2)c1 | 9.23%
c1ccc(Cc2nc3ccc(Nc4ncnc5ccccc45)cc3[nH]2)cc1 | 1.76%
Cc1ccc(C(=O)NC2CC2)cc1-c1ccc2[nH]ncc2c1 | -0.76%
COC(=O)Nc1nc2cc(Oc3ccc(NC(=O)Nc4cccc(Br)c4)cc3)ccc2[nH]1 | 2.36%
NC(=O)c1sc(-n2cnc3ccccc32)cc1OCc1ccccc1Br | 95.3%
c1ccc(Nc2ncc(-c3ccccc3)o2)cc1 | 5.42%
CCCN1CCCC(c2ccc(Nc3nc(Nc4cc(F)ccc4C(N)=O)c4cc[nH]c4n3)c(OC)c2)C1 (stereo not drawn) | 48.1%
Nc1ccc(C#Cc2cncnc2Nc2ccc(OCc3cccc(F)c3)c(Cl)c2)cc1 | -0.53%
CN(C)C(=O)O[C@H]1CN[C@H](C#Cc2cc3ncnc(Nc4ccc(OCc5cccc(F)c5)c(Cl)c4)c3s2)C1 | 2.92%
O=C1Nc2ccc(-c3cccnc3)cc2C1=Cc1cc(Br)c(O)c(Br)c1 | 7.7%
CS(=O)(=O)Nc1cccc(-c2ccc3c(NC(=O)C4CC4)n[nH]c3c2)c1 | 2.1%
CCS(=O)(=O)c1ccc(OC)c(Nc2nccc(N(C)c3ccc4c(C)n[nH]c4c3)n2)c1 | 8.94%
COc1cccc(-n2ncc3c(N/N=C/c4ccc(S(C)(=O)=O)cc4)ncnc32)c1 | 0.92%

SMILES | inhibition
Cc1ccc2c(-c3ccnc(Nc4cccc(C(F)(F)F)c4)n3)c(-c3ccccc3)nn2n1 | 6.37%
Cc1ccc2c(-c3ccnc(Nc4ccc5c(c4)OCCO5)n3)c(-c3ccc(C(F)(F)F)cc3)nn2n1 | 2.75%
NS(=O)(=O)c1ccc(-c2cc3ccncc3cc2OCc2ccccc2)cc1 | 1.7%
COc1ccc2ncnc(Nc3ccc(OCc4ccccc4)cc3)c2c1 | 0.42%
CCn1c(-c2nonc2N)nc2ccc(F)cc21 | 4.59%
N#Cc1c(NC(=O)c2ccccc2F)sc2c1CCCC2 | 0.29%
COc1cccc(-n2nc(C)c3c(N/N=C(\C)c4ccncc4)ncnc32)c1 | 2.34%
OCc1ccc(-c2nc(-c3ccccn3)c(-c3ccc4c(c3)OCO4)[nH]2)cc1 | 4.3%
CCOc1nccc2c1nc(-c1nonc1N)n2CC | 5.25%
NS(=O)(=O)c1ccc(N/N=C2\C(=O)Nc3ccc(Cl)cc32)cc1 | 2.65%
Cc1ccc(O)cc1Nc1ccnc2ccc(S(C)(=O)=O)cc12 | 2.78%
COC(=O)c1ccc2c(c1)C(=Cc1cc(Br)c(O)c(Br)c1)C(=O)N2 | 17.4%
[O-][S+]1CCN(Cc2ccc(-c3ccc4ncnc(Nc5ccc(OCc6ccccc6)c(Cl)c5)c4c3)o2)CC1 | 2.79%
COc1cccc(-n2ncc3c(N/N=C/c4ccc(C)cc4)ncnc32)c1 | 14.2%
O=S(=O)(CCOCc1ccc(-c2ccc3ncnc(Nc4ccc(OCc5cccc(F)c5)c(Cl)c4)c3c2)o1)c1ccccc1 | 2.68%
COc1cc(/C=N/Nc2ncnc3c2cnn3C(C)C)ccc1O | 4.86%
